# Test results published in the supplement of paper PMC10849652.
# Of roughly 7,900 targets only a part is listed; those with a hit were picked by preference. About 0.6% of all pairs of compound and target were hits. Unmarked numbers belong to inactive results.
# Columns and labels:
# Experiment in all cases: log2 fold change, soluble protein after heating vs DMSO (PISA); higher = thermal stabilisation; K562 cells, 10 uM, 30 min; active = over 0.2 and 3.5 SD of the protein, either way, in both replicates (recomputed)
# [1] = compound: Cc1ccc(NC(=O)c2ccc(CN3CC[C@H](N(C)C)C3)c(C(F)(F)F)c2)cc1Nc1nccc(-c2cncnc2)n1 [bafetinib]
# Procedure, shortened: (§1)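 Soluble protein was quantified by TMTpro 16plex LC-MS/MS after channel sums were equalised. It was obtained as the supernatant after 21,000xg for 90 min from pooled aliquots of K562 cells (2×10^6 cells/mL, 10 μM compound, 30 min) heated for 3 min across 48°C-58°C and extracted in PBS with 0.5% NP-40 at 4°C. Thermal stability values are relative to control samples and come from duplicates. They are given as log2 fold changes.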
# [2] = compound: Cc1cccc(CC(=O)N2CCc3c2ccc(-c2cn(C)c4ncnc(N)c24)c3F)n1
# Procedure, shortened: as §1
# [3] = compound: Cc1cn(-c2cc(NC(=O)c3ccc(C)c(Nc4nccc(-c5cccnc5)n4)c3)cc(C(F)(F)F)c2)cn1 [nilotinib]
# Procedure, shortened: as §1
# [4] = compound: Cc1nc(Nc2n[nH]c3c2CN(C(=O)N[C@H](CN(C)C)c2ccccc2)C3(C)C)c2sccc2n1
# Procedure, shortened: as §1
# [5] = compound: Cc1nc(Nc2ncc(C(=O)Nc3c(C)cccc3Cl)s2)cc(N2CCN(CCO)CC2)n1 [dasatinib]
# Procedure, shortened: as §1
# [6] = compound: Cc1ncc(-c2ccnc(Nc3ccc(S(C)(=O)=O)cc3)n2)n1C(C)C
# Procedure, shortened: as §1
# [7] = compound: Cn1cc(-c2ccc3c(c2)CCN3C(=O)Cc2cccc(C(F)(F)F)c2)c2c(N)ncnc21
# Procedure, shortened: as §1
# [8] = compound: Cn1cc(-c2ccc3nnc(C(F)(F)c4ccc5ncccc5c4)n3n2)cn1
# Procedure, shortened: as §1
# [9] = compound: Cn1cncc1[C@@](N)(c1ccc(Cl)cc1)c1ccc2c(c1)c(-c1cccc(Cl)c1)cc(=O)n2C [tipifarnib]
# Procedure, shortened: as §1
# [10] = compound: FC(F)(F)c1ccc(/C=C/c2nc(COc3ccc(CCCCn4ccnn4)cc3)co2)cc1 [mubritinib]
# Procedure, shortened: as §1
# [11] = compound: NC(=O)Nc1cc(-c2cccc(F)c2)sc1C(=O)N[C@H]1CCCNC1
# Procedure, shortened: as §1
# [12] = compound: NC(=O)c1cnc(N[C@@H]2CCCC[C@@H]2N)nc1Nc1cccc(-n2nccn2)c1
# Procedure, shortened: as §1
# [13] = compound: NC1(c2ccc(-c3nc4ccn5c(=O)[nH]nc5c4cc3-c3ccccc3)cc2)CCC1
# Procedure, shortened: as §1
# [14] = compound: NCC(=O)Nc1ccc(-n2nc(C(F)(F)F)cc2-c2ccc3c(ccc4ccccc43)c2)cc1
# Procedure, shortened: as §1
# [15] = compound: Nc1ccccc1NC(=O)c1ccc(CNC(=O)OCc2cccnc2)cc1 [entinostat]
# Procedure, shortened: as §1
# [16] = compound: O=C(CCCCCCC(=O)Nc1ccccc1)NO [vorinostat]
# Procedure, shortened: as §1
# [17] = compound: O=C(CCCCCCNC(=O)c1cnc(N(c2ccccc2)c2ccccc2Cl)nc1)NO [citarinostat]
# Procedure, shortened: as §1
# [18] = compound: O=C(O)c1ccc2c(c1)nc(Nc1cccc(Cl)c1)c1ccncc12 [silmitasertib]
# Procedure, shortened: as §1
# [19] = compound: O=C1NC(=O)C(c2cnc3ccccn23)=C1c1cn2c3c(cc(F)cc13)CN(C(=O)N1CCCCC1)CC2
# Procedure, shortened: as §1
# [20] = compound: c1cc(OCCN2CCCCC2)cc(-c2n[nH]c3ccc(-c4nnc[nH]4)cc23)c1
# Procedure, shortened: as §1
# Sequence of UniProt Q9NVH2 (Q9NVH2 whole entry, looked up): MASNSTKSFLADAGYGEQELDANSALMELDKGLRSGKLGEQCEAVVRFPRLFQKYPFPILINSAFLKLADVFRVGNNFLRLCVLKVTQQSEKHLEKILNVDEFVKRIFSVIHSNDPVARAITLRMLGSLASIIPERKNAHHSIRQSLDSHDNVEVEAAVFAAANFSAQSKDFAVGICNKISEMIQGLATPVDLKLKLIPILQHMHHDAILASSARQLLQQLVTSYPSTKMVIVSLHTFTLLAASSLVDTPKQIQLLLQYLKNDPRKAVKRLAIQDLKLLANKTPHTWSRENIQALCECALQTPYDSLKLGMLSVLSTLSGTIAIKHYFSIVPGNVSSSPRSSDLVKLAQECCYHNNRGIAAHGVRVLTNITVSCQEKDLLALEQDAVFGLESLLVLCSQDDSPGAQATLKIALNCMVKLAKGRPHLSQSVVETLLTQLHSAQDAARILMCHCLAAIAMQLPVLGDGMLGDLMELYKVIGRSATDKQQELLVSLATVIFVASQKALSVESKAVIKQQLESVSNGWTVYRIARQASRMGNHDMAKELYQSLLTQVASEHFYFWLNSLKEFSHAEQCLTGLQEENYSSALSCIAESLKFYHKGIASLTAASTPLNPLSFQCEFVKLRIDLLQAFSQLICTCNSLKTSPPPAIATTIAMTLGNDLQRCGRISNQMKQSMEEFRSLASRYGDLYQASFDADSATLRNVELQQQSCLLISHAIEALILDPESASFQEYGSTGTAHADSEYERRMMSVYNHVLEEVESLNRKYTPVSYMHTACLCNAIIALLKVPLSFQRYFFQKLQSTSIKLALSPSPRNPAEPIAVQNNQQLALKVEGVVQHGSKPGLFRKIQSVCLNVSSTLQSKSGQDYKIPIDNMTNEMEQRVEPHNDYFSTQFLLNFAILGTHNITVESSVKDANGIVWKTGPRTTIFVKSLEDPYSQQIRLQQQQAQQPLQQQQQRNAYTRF
# Sequence of UniProt Q8IWB1 (Q8IWB1 whole entry, looked up): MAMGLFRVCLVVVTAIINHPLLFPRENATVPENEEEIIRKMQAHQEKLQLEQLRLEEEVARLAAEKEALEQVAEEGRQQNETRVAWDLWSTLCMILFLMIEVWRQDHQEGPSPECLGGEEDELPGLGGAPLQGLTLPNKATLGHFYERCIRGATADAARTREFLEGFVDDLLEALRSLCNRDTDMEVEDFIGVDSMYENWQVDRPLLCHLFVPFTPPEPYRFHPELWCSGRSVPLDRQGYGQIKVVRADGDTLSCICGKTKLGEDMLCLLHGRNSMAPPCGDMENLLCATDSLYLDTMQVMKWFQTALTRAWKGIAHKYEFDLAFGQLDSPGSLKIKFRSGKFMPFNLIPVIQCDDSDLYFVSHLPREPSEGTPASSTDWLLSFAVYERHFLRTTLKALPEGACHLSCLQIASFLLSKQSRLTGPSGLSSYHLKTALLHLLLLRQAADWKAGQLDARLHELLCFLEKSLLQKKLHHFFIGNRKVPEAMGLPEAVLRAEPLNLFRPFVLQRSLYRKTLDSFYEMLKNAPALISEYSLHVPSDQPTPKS
# Sequence of UniProt Q96QZ7 (Q96QZ7 whole entry, looked up): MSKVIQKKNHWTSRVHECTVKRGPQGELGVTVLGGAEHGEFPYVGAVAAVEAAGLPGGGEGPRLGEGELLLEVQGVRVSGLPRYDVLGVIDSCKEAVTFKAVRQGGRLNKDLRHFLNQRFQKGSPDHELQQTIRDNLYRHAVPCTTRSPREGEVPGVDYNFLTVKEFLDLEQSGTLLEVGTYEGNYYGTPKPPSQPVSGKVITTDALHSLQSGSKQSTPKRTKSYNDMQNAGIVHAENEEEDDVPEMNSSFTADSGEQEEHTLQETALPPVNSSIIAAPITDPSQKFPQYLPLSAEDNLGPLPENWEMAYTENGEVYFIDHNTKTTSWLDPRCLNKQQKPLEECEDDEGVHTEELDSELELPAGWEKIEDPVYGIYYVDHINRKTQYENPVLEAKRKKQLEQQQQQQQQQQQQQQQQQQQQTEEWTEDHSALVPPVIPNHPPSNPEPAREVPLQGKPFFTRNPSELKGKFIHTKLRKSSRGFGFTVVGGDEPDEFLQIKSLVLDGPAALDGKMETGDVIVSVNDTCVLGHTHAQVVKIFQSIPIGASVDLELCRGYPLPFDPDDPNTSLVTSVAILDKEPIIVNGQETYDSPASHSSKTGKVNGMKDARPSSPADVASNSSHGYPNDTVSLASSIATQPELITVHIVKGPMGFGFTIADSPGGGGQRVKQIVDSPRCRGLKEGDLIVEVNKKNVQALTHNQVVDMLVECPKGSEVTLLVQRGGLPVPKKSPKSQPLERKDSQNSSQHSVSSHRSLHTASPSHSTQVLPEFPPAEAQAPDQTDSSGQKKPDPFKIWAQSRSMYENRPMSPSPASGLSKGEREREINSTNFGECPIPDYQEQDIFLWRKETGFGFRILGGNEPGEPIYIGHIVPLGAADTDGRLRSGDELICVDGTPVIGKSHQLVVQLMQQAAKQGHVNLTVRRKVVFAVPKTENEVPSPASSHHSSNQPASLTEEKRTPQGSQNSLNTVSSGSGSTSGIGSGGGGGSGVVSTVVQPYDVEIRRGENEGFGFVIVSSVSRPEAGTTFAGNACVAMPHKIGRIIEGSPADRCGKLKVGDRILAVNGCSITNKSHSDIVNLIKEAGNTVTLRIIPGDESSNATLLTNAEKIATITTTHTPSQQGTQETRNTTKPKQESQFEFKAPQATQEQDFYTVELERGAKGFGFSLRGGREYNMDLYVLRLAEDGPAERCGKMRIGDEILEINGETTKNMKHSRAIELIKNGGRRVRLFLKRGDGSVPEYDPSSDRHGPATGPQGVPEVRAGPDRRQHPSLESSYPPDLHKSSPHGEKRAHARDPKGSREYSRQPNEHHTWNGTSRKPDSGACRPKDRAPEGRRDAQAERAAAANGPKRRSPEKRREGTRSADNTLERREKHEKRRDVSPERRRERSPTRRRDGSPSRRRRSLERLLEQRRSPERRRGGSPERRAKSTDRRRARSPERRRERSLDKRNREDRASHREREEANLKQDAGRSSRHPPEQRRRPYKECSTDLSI
# Sequence of UniProt O14880 (O14880 whole entry, looked up): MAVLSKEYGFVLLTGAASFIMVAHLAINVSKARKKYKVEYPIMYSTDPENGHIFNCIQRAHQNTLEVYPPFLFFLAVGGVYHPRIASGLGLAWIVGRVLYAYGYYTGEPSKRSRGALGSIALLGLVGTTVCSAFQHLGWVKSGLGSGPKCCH
# Sequence of UniProt Q8WWC4 (Q8WWC4 whole entry, looked up): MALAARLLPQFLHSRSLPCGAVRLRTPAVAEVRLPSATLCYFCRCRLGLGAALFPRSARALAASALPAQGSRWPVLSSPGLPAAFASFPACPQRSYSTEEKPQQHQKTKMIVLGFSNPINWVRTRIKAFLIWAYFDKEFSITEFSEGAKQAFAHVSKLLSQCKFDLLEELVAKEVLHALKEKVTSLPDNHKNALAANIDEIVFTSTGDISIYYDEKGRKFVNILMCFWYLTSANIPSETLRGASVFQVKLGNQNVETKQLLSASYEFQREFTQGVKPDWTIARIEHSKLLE
# Sequence of UniProt Q9UPY8 (Q9UPY8 whole entry, looked up): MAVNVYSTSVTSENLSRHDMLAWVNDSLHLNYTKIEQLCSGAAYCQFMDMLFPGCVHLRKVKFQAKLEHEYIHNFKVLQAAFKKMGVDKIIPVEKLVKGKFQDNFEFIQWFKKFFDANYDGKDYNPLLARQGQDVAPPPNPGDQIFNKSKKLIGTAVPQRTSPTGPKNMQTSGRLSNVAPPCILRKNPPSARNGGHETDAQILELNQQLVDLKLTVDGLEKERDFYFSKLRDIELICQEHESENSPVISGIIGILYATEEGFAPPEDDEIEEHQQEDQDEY
# Sequence of UniProt Q99661 (Q99661 whole entry, looked up): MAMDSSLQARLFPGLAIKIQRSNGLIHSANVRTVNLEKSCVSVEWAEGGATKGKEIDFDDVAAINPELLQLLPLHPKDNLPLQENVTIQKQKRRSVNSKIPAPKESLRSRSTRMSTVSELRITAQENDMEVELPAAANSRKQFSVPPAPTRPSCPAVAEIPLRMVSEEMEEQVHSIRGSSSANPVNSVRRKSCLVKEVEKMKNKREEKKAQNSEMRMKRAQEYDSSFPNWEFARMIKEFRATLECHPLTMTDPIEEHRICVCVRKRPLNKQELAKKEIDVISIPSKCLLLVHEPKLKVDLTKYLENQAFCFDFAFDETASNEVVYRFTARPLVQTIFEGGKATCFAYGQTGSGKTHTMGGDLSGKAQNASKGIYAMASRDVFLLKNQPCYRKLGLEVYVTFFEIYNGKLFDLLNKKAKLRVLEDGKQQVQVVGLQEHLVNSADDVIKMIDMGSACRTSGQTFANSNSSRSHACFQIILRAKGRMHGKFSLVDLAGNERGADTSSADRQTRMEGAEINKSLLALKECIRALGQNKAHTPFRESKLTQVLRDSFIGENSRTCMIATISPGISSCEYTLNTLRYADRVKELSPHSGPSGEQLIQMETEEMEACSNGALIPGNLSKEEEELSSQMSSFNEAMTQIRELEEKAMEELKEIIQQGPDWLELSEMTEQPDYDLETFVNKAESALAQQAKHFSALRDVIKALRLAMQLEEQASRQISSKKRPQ
# Sequence of UniProt P22692 (P22692 whole entry, looked up): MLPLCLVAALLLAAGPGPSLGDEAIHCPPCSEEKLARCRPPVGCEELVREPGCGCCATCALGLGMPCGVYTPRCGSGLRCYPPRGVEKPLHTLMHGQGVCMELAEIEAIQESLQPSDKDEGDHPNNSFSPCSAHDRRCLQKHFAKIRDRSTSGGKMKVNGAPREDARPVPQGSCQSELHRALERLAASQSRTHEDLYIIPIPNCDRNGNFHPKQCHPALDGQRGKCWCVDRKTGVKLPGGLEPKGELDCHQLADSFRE
# Sequence of UniProt P14174 (P14174 whole entry, looked up): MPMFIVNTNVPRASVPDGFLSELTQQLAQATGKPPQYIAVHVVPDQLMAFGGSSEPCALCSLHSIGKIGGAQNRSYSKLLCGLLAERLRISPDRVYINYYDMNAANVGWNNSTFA
Target,log2 fold change [1],log2 fold change [2],log2 fold change [3],log2 fold change [4],log2 fold change [5],log2 fold change [6],log2 fold change [7],log2 fold change [8],log2 fold change [9],log2 fold change [10],log2 fold change [11],log2 fold change [12],log2 fold change [13],log2 fold change [14],log2 fold change [15],log2 fold change [16],log2 fold change [17],log2 fold change [18],log2 fold change [19],log2 fold change [20]
MAPRE3 (UniProt Q9UPY8),-0.037,0.038,-0.012,-0.038,-0.042,0.021,-0.041,0.061,-0.037,0.027,-0.002,-0.053,-0.112,-0.052,0.066,0.002,0.049,0.004,-0.087,-0.04
MIF (UniProt P14174),0.012,0.034,0.088,0,0.052,-0.052,0.067,0.076,-0.029,0.021,-0.059,0.092,0.103,0.048,0.099,-0.085,-0.013,0.036,-0.196,0.063
INTS7 (UniProt Q9NVH2),0.02,0.033,-0.054,-0.025,-0.109,0.114,-0.021,0.017,-0.132,-0.123,-0.076,0.037,0.001,-0.045,-0.095,0.049,-0.007,0.055,0.092,0.01
MEAK7 (UniProt Q6P9B6),-0.094,0.042,0.024,-0.036,-0.078,0.025,0.02,-0.03,-0.022,0.052,-0.011,-0.117,-0.122,-0.025,0.027,0.069,0.053,-0.028,-0.021,0.016
IGFBP4 (UniProt P22692),-0.126,-0.173,0.077,-0.06,0.14,-0.007,0.116,-0.102,0.033,-0.15,-0.019,0.032,-0.011,-0.02,0.022,-0.017,-0.124,0.119,0.044,0.15
LUC7L (UniProt Q9NQ29),0.057,-0.046,0.049,-1.71 (active),0.062,0.109,-0.095,-0.054,0.049,-0.099,-0.061,0.011,0.17,-0.043,-0.01,-0.058,-0.052,-0.006,0.133,-0.095
LDLR (UniProt P01130),0.005,-0.029,0.041,-0.027,0.056,-0.064,0.013,0.029,0.097,-0.082,0.005,0.093,0.008,0.124,0.057,-0.038,-0.035,0.074,0.019,-0.071
KDM1A isoform 2 (UniProt O60341),0.007,0.014,-0.078,-0.059,-0.07,-0.001,-0.002,-0.011,-0.108,0.095,0.055,-0.038,-0.063,0.012,0.155,0.135,0.007,0,-0.063,-0.064
MAIP1 (UniProt Q8WWC4),-0.147,0.005,0.027,0.007,-0.021,-0.004,0.031,0.028,-0.047,-0.006,-0.061,-0.06,-0.129,-0.009,-0.015,0.017,0.076,-0.012,-0.085,-0.012
KIF2C (UniProt Q99661),0.1,0.122,-0.082,-0.054,-0.15,0.032,0.053,0.039,-0.103,0.081,-0.024,0,-0.053,-0.068,0.095,0.122,0.156,-0.009,-0.005,-0.001
KNTC1 (UniProt P50748),-0.013,0.043,-0.064,-0.026,-0.047,0.042,-0.073,0,-0.108,0.004,-0.037,-0.1,-0.193,-0.046,0.049,0.029,0.037,0.077,0.013,-0.004
MAGI1 (UniProt Q96QZ7),-0.055,-0.023,0.015,-0.477 (active),0.039,-0.044,0.052,-0.079,0.079,-0.021,-0.069,-0.042,0.003,-0.022,0.019,0.07,0.022,0.125,0.035,-0.081
ITPRIP (UniProt Q8IWB1),-0.126,-0.016,-0.109,0.035,-0.041,-0.08,0.073,0.012,-0.007,0.061,-0.041,-0.031,-0.373 (active),-0.021,-0.01,-0.08,-0.076,-0.009,0.019,-0.06
MGST3 (UniProt O14880),-0.085,-0.002,0.01,0.012,0.069,-0.056,0.004,-0.026,0.019,-0.094,-0.04,-0.07,0.076,0.009,-0.047,-0.043,-0.005,-0.011,-0.025,-0.056
KIF21A isoform 4 (UniProt Q7Z4S6),0.051,0.079,-0.104,0.083,-0.193,0.037,-0.066,-0.073,-0.039,0.11,-0.068,0.055,-0.049,-0.093,0.01,0.012,0.002,0.033,0.213,-0.087
MAPK14 (UniProt Q16539),1.65 (active),-0.092,1.68 (active),0.123,1.05 (active),0.071,0.107,0.014,-0.102,0,-0.019,-0.047,-0.136,-0.033,0.022,0.027,0.051,0.37,–,0.058
